In ChEMBL document CHEMBL3988442, “University of Dundee, Small-Polar-MMV Screening Library” (2021):
For some assays here: Measured potencies and affinities stand elsewhere.

Key:
Set-up in all cases: scale not given: direction of the effect not stated beside the values
[1] = molecular target: Protein translocase subunit SecA (Escherichia coli (strain K12)) (UniProt P10408); experiment: Assay to Identify E. coli SecA ATPase Inhibitors; assay type: functional; settings: 30 µM
[2] = molecular target: T1, Ubiquitin-activating enzyme e1, putative (Leishmania donovani (strain BPK282A1)) (UniProt E9BSI1); experiment: Leishmania donovani Ubiquitin Activating Enzyme (LdE1); assay type: functional; settings: 30 µM
T1 sequence (whole entry): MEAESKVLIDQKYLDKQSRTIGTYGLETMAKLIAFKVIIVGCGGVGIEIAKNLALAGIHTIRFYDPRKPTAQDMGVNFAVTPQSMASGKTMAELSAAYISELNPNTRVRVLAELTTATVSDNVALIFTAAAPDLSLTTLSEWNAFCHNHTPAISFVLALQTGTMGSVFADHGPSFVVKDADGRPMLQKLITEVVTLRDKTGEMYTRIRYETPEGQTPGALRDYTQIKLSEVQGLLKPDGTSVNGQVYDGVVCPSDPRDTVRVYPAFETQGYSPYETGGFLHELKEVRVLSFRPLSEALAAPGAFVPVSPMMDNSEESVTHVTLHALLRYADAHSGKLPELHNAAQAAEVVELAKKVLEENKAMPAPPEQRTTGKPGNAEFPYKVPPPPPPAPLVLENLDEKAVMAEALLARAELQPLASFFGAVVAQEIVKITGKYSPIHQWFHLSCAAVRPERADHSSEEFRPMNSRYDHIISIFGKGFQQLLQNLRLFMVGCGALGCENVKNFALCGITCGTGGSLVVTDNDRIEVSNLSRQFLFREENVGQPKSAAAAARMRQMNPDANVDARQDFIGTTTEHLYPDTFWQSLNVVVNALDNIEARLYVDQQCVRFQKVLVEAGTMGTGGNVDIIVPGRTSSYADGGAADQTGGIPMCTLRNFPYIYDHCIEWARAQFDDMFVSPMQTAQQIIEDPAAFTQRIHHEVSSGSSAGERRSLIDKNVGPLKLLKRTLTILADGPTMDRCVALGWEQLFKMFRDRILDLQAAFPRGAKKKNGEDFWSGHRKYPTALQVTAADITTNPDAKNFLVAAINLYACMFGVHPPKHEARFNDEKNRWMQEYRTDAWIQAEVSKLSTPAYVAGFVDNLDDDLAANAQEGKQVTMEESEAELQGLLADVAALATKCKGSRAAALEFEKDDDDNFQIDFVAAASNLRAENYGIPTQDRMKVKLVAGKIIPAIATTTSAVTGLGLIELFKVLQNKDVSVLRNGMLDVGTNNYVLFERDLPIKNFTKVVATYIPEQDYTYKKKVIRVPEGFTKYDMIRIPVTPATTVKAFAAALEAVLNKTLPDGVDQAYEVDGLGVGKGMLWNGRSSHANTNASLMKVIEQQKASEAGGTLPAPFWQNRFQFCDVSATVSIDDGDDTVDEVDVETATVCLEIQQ

[3] = molecular target: AMP-activated protein kinase, AMPK (Homo sapiens) (UniProt P54646+O43741+P54619+Q9UGJ0+Q9Y478+Q13131+Q9UGI9); experiment: AMP-dependent Kinase enzyme assay. An in vitro enzyme assay that detects ADP turnover that is directly proportional to AMPK activity. This uses naive AMPK that is activated during the assay with MK-8722; assay type: functional; settings: 30 µM
[4] = molecular target: Sialic acid-binding Ig-like lectin 9 (Homo sapiens) (UniProt Q9Y336); experiment: Hs-Siglec9 ALPHAscreen SOP 20170721; settings: 10 µM
Trypanosoma cruzi = experiment: Trypanosoma cruzi phosphomannomutase and mannose-1-phosphate guanylyltransferase assay; assay type: functional; settings: 10 µM
[5] = molecular target: T2, Arginase-2, mitochondrial (Homo sapiens) (UniProt P78540); experiment: in vitro enzyme assay to detect the production of urea directly proportional to the activity of Arginase II; assay type: functional; settings: 33.3 µM; also: in the data most compounds retested in dose-response had high values
T2 sequence (whole entry): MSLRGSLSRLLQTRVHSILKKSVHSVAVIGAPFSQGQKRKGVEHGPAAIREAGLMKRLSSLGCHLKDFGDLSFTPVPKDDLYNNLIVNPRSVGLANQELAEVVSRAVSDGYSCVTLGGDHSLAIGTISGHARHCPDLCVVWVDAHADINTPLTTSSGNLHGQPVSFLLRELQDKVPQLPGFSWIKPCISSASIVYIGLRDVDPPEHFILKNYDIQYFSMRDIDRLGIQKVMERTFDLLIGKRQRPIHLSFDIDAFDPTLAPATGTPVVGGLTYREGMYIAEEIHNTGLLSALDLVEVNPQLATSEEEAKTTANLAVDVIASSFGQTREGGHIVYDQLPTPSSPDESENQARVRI

[6] = molecular target: T3, Proteasome subunit beta (Trypanosoma cruzi) (UniProt O96673); experiment: Trypanosoma cruzi proteasome chymotrypsin-like activity (TcProtChymo) assay.; also: in the data most compounds retested in dose-response had high values; assay type: functional; settings: 9.37 µM
T3 sequence (whole entry): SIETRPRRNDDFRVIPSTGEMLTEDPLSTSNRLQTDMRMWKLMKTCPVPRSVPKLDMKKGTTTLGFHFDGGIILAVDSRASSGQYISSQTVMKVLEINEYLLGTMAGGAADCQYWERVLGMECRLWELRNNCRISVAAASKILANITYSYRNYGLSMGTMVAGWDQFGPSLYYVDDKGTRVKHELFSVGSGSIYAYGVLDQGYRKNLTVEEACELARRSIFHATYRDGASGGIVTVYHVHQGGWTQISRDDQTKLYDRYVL

Homo sapiens = species on record: Homo sapiens; experiment: To identify inhibition of the IFN signalling (Jak-Stat) pathway via expression of an eGFP reporter gene under the control of an IFN-stimulated response element (ISRE) containing MxA promoter.; assay type: functional; settings: 30 µM
[7] = molecular target: T4, Tyrosyl-tRNA synthetase, putative (Trypanosoma cruzi (strain CL Brener)) (UniProt Q4DSP6); experiment: Trypanosoma cruzi tyrosyl tRNA synthetase (TcYRS) _High Tyrosine SOP; assay type: functional; settings: 30 µM; also: in the data most compounds retested in dose-response had high values
T4 sequence (whole entry): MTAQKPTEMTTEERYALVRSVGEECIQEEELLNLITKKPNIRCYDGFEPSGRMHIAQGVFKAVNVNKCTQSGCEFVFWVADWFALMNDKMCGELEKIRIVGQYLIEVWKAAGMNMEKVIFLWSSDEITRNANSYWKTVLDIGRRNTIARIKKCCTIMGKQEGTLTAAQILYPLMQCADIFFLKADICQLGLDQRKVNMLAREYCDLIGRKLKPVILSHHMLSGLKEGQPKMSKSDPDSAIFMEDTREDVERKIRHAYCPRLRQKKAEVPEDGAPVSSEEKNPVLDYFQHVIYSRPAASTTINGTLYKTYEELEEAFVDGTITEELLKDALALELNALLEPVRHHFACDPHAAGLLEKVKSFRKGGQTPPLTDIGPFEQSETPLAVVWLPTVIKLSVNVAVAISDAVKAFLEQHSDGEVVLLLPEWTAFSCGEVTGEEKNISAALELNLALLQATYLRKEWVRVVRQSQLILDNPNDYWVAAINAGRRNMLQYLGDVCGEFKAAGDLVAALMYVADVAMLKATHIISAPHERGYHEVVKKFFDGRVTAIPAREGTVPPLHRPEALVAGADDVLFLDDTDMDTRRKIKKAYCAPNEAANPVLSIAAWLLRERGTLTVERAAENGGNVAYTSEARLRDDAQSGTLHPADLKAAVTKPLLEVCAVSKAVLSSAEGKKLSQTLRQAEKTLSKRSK

[8] = molecular target: T4, Tyrosyl-tRNA synthetase, putative (Trypanosoma cruzi (strain CL Brener)); experiment: Trypanosoma cruzi tyrosyl tRNA synthetase (TcYRS) SOP; assay type: functional; settings: 30 µM
[9] = molecular target: Chromo domain-containing protein 1 (Saccharomyces cerevisiae (strain ATCC 204508 / S288c) (Baker's yeast)) (UniProt P32657); experiment: ScCHD-1 Enzyme Inhibition Assay; assay type: functional; settings: 30 µM; also: in the data most compounds retested in dose-response had high values
Sequence of Chromo domain-containing protein 1 (Saccharomyces cerevisiae (strain ATCC 204508 / S288c) (Baker's yeast)) (P32657 whole entry, the tested form may be a part): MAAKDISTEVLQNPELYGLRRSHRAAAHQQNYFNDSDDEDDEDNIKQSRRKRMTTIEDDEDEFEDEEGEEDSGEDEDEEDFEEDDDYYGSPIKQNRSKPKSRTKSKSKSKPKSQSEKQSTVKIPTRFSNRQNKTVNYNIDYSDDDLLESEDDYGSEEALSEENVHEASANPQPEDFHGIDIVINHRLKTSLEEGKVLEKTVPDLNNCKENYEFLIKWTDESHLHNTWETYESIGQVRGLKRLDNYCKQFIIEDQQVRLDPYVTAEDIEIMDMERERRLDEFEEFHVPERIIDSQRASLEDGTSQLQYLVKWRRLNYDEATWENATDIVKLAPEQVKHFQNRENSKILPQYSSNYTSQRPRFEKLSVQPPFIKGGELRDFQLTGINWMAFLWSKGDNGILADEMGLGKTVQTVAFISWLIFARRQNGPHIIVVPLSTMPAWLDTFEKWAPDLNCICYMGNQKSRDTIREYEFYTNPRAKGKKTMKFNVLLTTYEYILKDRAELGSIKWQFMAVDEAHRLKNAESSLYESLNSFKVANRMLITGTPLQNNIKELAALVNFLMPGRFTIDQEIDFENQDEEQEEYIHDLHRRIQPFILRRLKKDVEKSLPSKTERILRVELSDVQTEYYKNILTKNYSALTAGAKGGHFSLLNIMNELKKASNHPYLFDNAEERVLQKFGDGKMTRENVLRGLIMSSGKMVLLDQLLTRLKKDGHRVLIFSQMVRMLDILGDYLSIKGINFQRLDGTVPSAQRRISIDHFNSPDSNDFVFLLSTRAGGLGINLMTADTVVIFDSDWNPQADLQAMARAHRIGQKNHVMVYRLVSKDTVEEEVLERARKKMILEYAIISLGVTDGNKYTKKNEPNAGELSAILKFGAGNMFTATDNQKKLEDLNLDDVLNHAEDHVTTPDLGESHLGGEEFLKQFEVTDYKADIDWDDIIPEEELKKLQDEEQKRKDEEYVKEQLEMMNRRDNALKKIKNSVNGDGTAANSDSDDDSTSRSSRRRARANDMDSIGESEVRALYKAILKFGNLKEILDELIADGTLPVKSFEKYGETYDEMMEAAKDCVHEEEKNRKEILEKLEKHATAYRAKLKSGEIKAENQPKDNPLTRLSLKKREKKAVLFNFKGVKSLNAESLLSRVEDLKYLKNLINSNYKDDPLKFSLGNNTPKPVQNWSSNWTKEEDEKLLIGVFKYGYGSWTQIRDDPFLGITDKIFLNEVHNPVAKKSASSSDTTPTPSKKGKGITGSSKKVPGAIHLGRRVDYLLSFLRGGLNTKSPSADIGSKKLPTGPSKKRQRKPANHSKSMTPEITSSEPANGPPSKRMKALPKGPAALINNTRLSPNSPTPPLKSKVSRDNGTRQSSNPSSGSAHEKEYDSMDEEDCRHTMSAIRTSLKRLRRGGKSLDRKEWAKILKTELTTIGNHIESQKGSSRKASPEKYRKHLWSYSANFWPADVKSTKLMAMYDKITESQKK

Sequence of Sialic acid-binding Ig-like lectin 9 (Homo sapiens) (Q9Y336 whole entry): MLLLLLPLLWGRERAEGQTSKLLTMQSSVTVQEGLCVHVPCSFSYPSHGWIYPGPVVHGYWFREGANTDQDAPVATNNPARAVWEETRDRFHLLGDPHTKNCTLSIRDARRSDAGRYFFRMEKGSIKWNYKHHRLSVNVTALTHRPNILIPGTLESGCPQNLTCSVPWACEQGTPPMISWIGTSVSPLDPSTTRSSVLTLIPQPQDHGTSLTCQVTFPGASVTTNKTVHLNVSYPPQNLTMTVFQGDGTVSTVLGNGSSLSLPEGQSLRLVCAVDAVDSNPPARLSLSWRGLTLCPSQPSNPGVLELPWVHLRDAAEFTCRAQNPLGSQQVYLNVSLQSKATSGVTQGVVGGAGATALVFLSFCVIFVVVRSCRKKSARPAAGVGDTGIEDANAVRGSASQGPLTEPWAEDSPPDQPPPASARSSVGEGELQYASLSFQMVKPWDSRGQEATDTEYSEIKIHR
Sequence of Protein translocase subunit SecA (Escherichia coli (strain K12)) (P10408 whole entry): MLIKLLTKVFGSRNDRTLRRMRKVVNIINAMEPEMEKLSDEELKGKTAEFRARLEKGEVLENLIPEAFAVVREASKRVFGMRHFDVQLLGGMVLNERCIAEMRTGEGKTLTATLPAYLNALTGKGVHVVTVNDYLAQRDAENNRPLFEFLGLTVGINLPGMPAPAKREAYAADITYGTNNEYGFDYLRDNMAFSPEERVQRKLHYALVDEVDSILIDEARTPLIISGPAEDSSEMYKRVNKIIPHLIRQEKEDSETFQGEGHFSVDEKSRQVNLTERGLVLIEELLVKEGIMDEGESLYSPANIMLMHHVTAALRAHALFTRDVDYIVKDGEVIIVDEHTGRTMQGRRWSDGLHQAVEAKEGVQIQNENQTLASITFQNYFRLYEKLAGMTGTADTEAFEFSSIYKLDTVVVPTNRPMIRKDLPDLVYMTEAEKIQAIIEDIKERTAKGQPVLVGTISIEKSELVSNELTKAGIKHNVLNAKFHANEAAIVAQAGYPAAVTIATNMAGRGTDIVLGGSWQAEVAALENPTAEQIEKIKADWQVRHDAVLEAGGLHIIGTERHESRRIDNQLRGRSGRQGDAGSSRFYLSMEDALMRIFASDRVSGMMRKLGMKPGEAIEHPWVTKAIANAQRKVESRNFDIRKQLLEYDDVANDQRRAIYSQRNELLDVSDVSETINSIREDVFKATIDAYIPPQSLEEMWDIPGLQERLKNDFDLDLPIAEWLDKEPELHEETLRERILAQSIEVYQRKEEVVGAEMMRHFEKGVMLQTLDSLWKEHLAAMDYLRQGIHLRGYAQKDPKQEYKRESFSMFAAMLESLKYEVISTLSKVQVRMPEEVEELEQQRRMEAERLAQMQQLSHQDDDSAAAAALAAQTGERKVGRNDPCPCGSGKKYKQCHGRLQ

SMILES | Percent Effect [1] | Percent Effect [2] | Percent Effect [3] | Percent Effect [4] | Percent Effect (Trypanosoma cruzi) | Percent Effect [5] | Percent Effect [6] | Percent Effect (Homo sapiens) | Percent Effect [7] | Percent Effect [8] | Percent Effect [9]
CCn1cc(CN2CCCn3nc(CNC(=O)C4CCC4)cc3C2)cn1 | -2.37% | 10.4% | 0.185% | 10.6% | 4.42% | -6.9% | 18.5% | -4.18% | 6.45% | 13.6% | -3.28%
CN(C)C(=O)NC1COC2(CCN(C(=O)Nc3ccccc3)CC2)C1 (configuration not stated) | 5.37% | 18.7% | 1.41% | -7.63% | -3.54% | 0.699% | 8.72% | 3.6% | -1.06% | 6.41% | 2.03%
Cn1nc(C2CCCN(Cc3cccc(F)c3)C2)c2nccnc21 (configuration not stated) | -3.38% | 9.46% | 9.97% | 14.6% | 6.13% | -1.62% | 9.05% | 13.8% | 2.15% | 16.9% | -15.8%
Cc1cc(S(=O)(=O)N2CCC(S(C)(=O)=O)CC2)ccc1F | -4.08% | 5.2% | 6.02% | 4.37% | -0.493% | 8.39% | -2.96% | 14.6% | 4.23% | 11.5% | -5.25%
CC(C)(CNC(=O)NCCOc1cccc(F)c1)C(N)=O | -3.85% | 7.89% | 1.82% | 8.76% | 0.94% | 2.3% | 0.167% | -5.69% | 6.37% | 17.1% | -6.58%
O=C1CCSCC(C(=O)N2CCOCC2)N1 (configuration not stated) | -5.1% | 2.74% | -1.73% | -8.51% | -2.74% | -0.455% | 5.5% | 16% | 2.15% | 7.5% | 0.585%
Cc1ccc(CN2CCn3cc(CN(C)Cc4ccco4)nc3C2)o1 | -4.77% | 15.6% | -9.82% | 2.5% | 7.2% | -9.68% | 16.2% | 7.34% | 4.23% | 11.5% | -10.4%
Cn1cc(CN2CCc3onc(COc4cccnc4)c3C2)cn1 | 6.35% | 14.7% | 17.2% | -10.2% | -9.43% | -5.11% | 16.6% | 11.8% | 0% | 5.13% | -10.7%
O=C(Cc1ccccc1)N1CCC2(CC(=O)N(c3ccsc3)C2)C1 (configuration not stated) | -0.7% | 8.11% | -4.26% | -6.07% | 3.52% | 11.2% | 13.8% | -6.08% | 14.8% | -28.1% | -3.9%
CC(C)n1ncc2cc(NC(=O)N3CCC(N4CCCC4)C3)cnc21 (configuration not stated) | -1.2% | -5.41% | -12.5% | 7.73% | 4.74% | -5.73% | 12% | 3.87% | -7.92% | 23.2% | -5.17%
CC(O)CN1CCC(CNCc2cccc(C(N)=O)c2)CC1 (configuration not stated) | -1.81% | 18.9% | -22.5% | 11% | 3.11% | -6.01% | 6.67% | 10.6% | 8.37% | 16.1% | -10%
CCS(=O)(=O)N1Cc2nccn2CC(COc2cccnc2)C1 (configuration not stated) | -5.39% | 10.7% | -4.67% | 3.69% | 3.48% | -35.7% | 15.4% | 3.42% | 7.29% | 12.5% | -8.7%
COc1c(CNCc2ccc(CN(C)C)cc2)c(C(C)C)nn1C | 2.77% | -5.26% | 5.16% | 1.34% | -1.5% | 3.45% | 2.34% | 11.8% | -0.49% | 4.88% | -1.54%
Cc1cc2c(=O)n3c(nc2s1)CCN(Cc1cnn(C)c1C)CC3 | -4.39% | 9.46% | 12.6% | -0.402% | -4.74% | 2.09% | 8.58% | 7.67% | 5.38% | 9.09% | -8.69%
COc1ccccc1CC(=O)NCCCN1CCCC1C(=O)N(C)C (configuration not stated) | -0.00806% | 8.22% | -2.99% | 6.95% | 2.35% | 8.64% | 18.6% | -15.4% | 6.45% | -2.5% | -6.6%
CCc1nc(C2CCCN(C(=O)c3ccc4c(c3)nnn4C)C2)no1 (configuration not stated) | -9.33% | 18.2% | -4.8% | -5.84% | 5.19% | -4.42% | 14.3% | 5.49% | -10.5% | 21.2% | -20.9%
CC(C)(C)n1cc(C(=O)N2CCN(Cc3ccsc3)CC2)cn1 | -3.19% | 10.5% | 2.2% | 9.1% | 7.71% | -3.06% | 3.51% | -5.26% | 6.37% | 17.1% | -11%
O=C(NCCCO)Nc1cccc(Cl)c1F | -3.09% | 12.5% | -6.85% | 11.1% | 4.96% | 11% | 8.25% | -2.91% | 3.16% | 5.13% | -4.47%
Cc1nc(NC2CCCC2)cc(C2CCN2C(=O)c2ccccc2)n1 (configuration not stated) | -6.88% | 4.05% | 3.55% | 0.412% | 3.16% | -1.62% | 6.08% | -2.7% | 1.07% | 3.9% | -22.1%
Cc1noc(CN2CCOC(CN(C)C)C2)n1 (configuration not stated) | -2.18% | 24.3% | 0.532% | -4.95% | 5.11% | 2.77% | 11.3% | 22.3% | 5.94% | 18.3% | -7.83%
CN(Cc1ncc[nH]1)S(=O)(=O)c1cccc(C(=O)N2CCOCC2)c1 | -6.58% | 5.48% | 4.01% | 0.744% | -1.76% | 1.82% | 7.1% | 0.0404% | 2.15% | 7.5% | -7.89%
CCn1cc(CN(C)C(=O)c2cccc(CCC(C)(C)O)c2)cn1 | -5.71% | 5.33% | -1.82% | -0.5% | -5.36% | 1.04% | 15% | 9.2% | 7.1% | 6.17% | -6.76%
